Experimental findings from PubChem BioAssay (NCI) are described below.

What all share (test): NCI-60 one-dose screen, 48 h (100 = growth as untreated, 0 = no growth, -100 = all killed)
Common to all, as to settings: 10 µM unless noted

Assay [1] has as its system HCT-15 colon.
Assay [2] has as its system HT29 colon.
The test system of assay [3] is SNB-75 CNS.
Assay [4] concerns SNB-19 CNS.
Assay [5] has as its system U251 CNS.
The subject of assay [6] is PC-3 prostate.
In assay [7] the test system is SK-MEL-5 melanoma.
For assay [8], the system named is UACC-62 melanoma.
Assay [9] deals with LOX IMVI melanoma.
Assay [10] deals with SK-MEL-28 melanoma.
The subject of assay [11] is SK-MEL-2 melanoma.
Assay [12] relates to EKVX NSCLC.
Assay [13] has as its system SN12C renal.
For assay [14], the system named is UO-31 renal.
The test system of assay [15] is TK-10 renal.
Assay [16] concerns ACHN renal.
For assay [17], the system named is A498 renal.
Assay [18] concerns MOLT-4 leukemia.
The subject of assay [19] is SR leukemia.
Assay [20] has as its system CCRF-CEM leukemia.

This is part of a sample that, as a whole, favours compounds with a hit. Of some 83,000 tested, about 20% had one in any assay.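 For each line, cells grew in 96-well plates with the test compound present at a single concentration for 48 hours.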 A number with no mark means an inactive call. Calls of active or inactive are those of the source. Rule for the calls: active = growth percent below 10; inactive = the rest.

Turning to `Nc1ccc(C2=NN(C(=O)c3cc(-c4ccc(Cl)cc4)nc4ccccc34)C(c3ccccc3)C2)cc1` (configuration not stated), the growth is 25.5% in assay [1]; 12.2% in assay [2]; 40.2% in [3]; 34.1% in assay [4]; 40.1% in assay [5]; 26.8% in assay [6]. Besides, the growth was 25.9% in [7]; 38.9% in assay [8]; 42.5% in assay [9]; 58.8% in assay [10]; 37.1% in assay [11]; 40.4% in assay [12]. The growth is 51.2% in [13]; 49.5% in assay [14]; 58.5% in assay [15]; 51.5% in [16]; 30% in assay [17]; 41.2% in assay [18]. In assay [19], the growth is 25.9%.

As to `O=C(CCl)N1CCCc2ccccc21`, the growth in assay [1] is 99.8%; in [2], 103%; in assay [3], 72.6%; in assay [4] it was 100%; in [5], 105%; in assay [6], 96.8%. For the same compound, the growth in assay [7] is 95.7%; in assay [8], 94.3%; in [9] it was 99.6%; in [10] it was 103%; in assay [11], 110%; in assay [12] it was 96.4%. Also, the growth was 93.8% in [13]; 82.8% in [14]; 102% in assay [15]; 101% in assay [16]; 96.8% in assay [20]; 93.5% in assay [18]. Further, the growth in [19] is 101%.

On to `COCCc1n(Cc2ccc3ccccc3c2)c2ccccc2[n+]1Cc1ccc2ccccc2c1`, for which the growth in assay [1] is 7.25% (active); in assay [2] it was -61.3% (active); in assay [3], -39.7% (active); in assay [4] it was -73.8% (active); in assay [5], -89.8% (active); in [6], -14.5% (active). Besides, the growth in [7] was -97.5% (active); in assay [8], -89.3% (active); in assay [9] it was -92.5% (active); in assay [10], -46.4% (active); in [11] it was -61.6% (active); in assay [12], 4.7% (active). Also, the growth is -68% (active) in assay [13]; -18.7% (active) in assay [14]; -80.9% (active) in [15]; 20.3% in [16]; -19.1% (active) in assay [17]; -43.4% (active) in assay [18]. Further, the growth in assay [19] is -57% (active).

For `O=C(O)c1cn(C2CC2)c2cc(N3CCN(C(=O)CSc4nnc(-c5ccc(Cl)cc5)n4-c4ccccc4)CC3)c(F)cc2c1=O`, the growth in assay [1] was 104%; in assay [2], 97.2%; in assay [3], 95.8%; in [4], 91.3%; in [5] it was 101%; in [6], 93.7%. The growth in assay [7] is 98.8%; in [8], 91.3%; in assay [9], 72.3%; in assay [10] it was 109%; in assay [11], 104%; in [12], 111%. For the same compound, the growth in [13] is 102%; in assay [14], 84.7%; in assay [15], 99.4%; in [16], 108%; in assay [20], 84.3%; in [18] it was 103%. Also, the growth in assay [19] is 89.9%.

In the case of `COc1cc([C@H](C)c2ccc3ccccc3c2)cc(OC)c1OC`, the growth in assay [1] was 21.7%; in assay [2] it was 8.72% (active); in [3], 0.258% (active); in assay [4], 32.7%; in assay [5], 19.6%; in [6], 30.5%. Besides, the growth in assay [7] is 18.1%; in [8] it was 32.5%; in assay [9], 48.6%; in [10] it was 61.8%; in assay [11], 28.3%; in [12], 30.9%. Besides, the growth in assay [13] was 48.3%; in assay [14], 42.1%; in [15], 61.4%; in assay [16], 35.1%; in assay [20], 16%; in assay [18] it was 13.5%. Moreover, in [19], the growth is 23.5%.

As to `CNS(=O)(=O)c1cccc(-c2ccc3c4c(n(C)c(=O)c3c2)-c2ccccc2C4=O)c1`, the growth in assay [1] was 30.5%; in assay [2] it was 45.8%; in assay [3] it was 65.9%; in [4] it was 31.3%; in assay [5], 23.2%; in assay [6] it was 73.4%. In addition, the growth in assay [7] was 48.3%; in assay [8], 56.3%; in assay [9], 35.1%; in assay [10], 93%; in [11], 113%; in assay [12], 51.7%. The growth in assay [13] was 19.5%; in [14] it was 35.4%; in [15] it was 85.5%; in [16], 0.944% (active); in assay [17] it was 72.1%; in assay [18], -1.83% (active). Also, the growth in [19] is 3.35% (active).

Take `C=C1C(=O)O[C@H]2[C@H]1CC/C(COC(=O)NCC(=O)Nc1ccc(OC)c(C(N)=O)c1O)=C\CC[C@@]1(C)O[C@@H]21`: the growth is 91.2% in [1]; 18.8% in assay [2]; 76.9% in assay [3]; 73.9% in assay [4]; 62.6% in [5]; 85.7% in [6]. Further, the growth in assay [7] is 76.4%; in assay [8], 42.8%; in assay [9], 55.8%; in assay [10], 47.9%; in assay [11], 77.5%; in [12], 85.1%. For the same compound, the growth in [13] was 37.9%; in assay [14], 82.7%; in [15], 47.2%; in assay [16] it was 75.3%; in assay [17], 86.4%; in assay [18] it was 41.8%. In addition, in assay [19], the growth is 12.6%.

Regarding `CCOC(=O)CC[C@H](NC(=O)c1ccc(NC)c2ccccc12)C(=O)OCC`, the growth was 96.1% in assay [1]; 105% in [2]; 91.8% in assay [3]; 92.4% in [4]; 97.8% in [5]; 80.2% in assay [6]. Also, the growth was 97.2% in [7]; 89.7% in assay [8]; 93.8% in assay [9]; 103% in assay [10]; 106% in [11]; 89.4% in assay [12]. Besides, the growth in assay [13] was 90.3%; in [14] it was 93.8%; in assay [15], 90.6%; in assay [16], 98.8%; in [20], 91.2%; in assay [18] it was 98.6%. The growth in [19] was 101%.
